Assay outcomes deposited in PubChem by National Center for Advancing Translational Sciences (NCATS).
HT1080 IDH1KD tx – toxicity to HT-1080 IDH1 knockdown cells (counter line). HT-1080 IDH1 knockdown viability, ATP luminescence, 48 h. Potency, µM (titrated, usually from 46.1 µM), for the others: at the highest dose activity, negative = toxicity, actives largely listed as cytotoxic. 360,000 compounds, 2% hits;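 further: potency means the concentration at half of the fitted maximal effect; 0% = DMSO wells and -100% = cell-free medium wells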
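HT-1080-IDH1KD cells (IDH1 knocked down), 750/well in RPMI with 5% FBS, treated with compound 48 h at 37 degrees C. Viability by CellTiter-Glo luminescence, normalised to DMSO and no-cell wells; concentration-response curves classed.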
HT1080-NT tox – kills 2HG-producing HT-1080-NT fibrosarcoma cells; HT-1080-NT fibrosarcoma viability, CellTiter-Glo ATP luminescence, 48 h; Potency, µM (doses to about 46.1 µM), for inactives: at the highest dose activity, negative = less viability, hits mostly cytotoxic; 360,000 compounds, 1.6% hits; AID 686970;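 further: NT is the 2HG producing partner of a matched IDH1 knockdown line; potency means the concentration at half of the fitted maximal effect; 0% = DMSO-treated cells and -100% = media-only wells without cells; nearly all actives have a fitted effect of over 55% in size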
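Viability by CellTiter-Glo luminescence after 48 h compound exposure at 37C of HT-1080-NT cells (750/well, RPMI, 5% FBS). % activity scaled between DMSO wells and medium-only wells, then curve-fitted and categorized by curve class.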
TDP1 cell noCPT – qHTS for Inhibitors of human tyrosyl-DNA phosphodiesterase 1 (TDP1): qHTS in cells in absence of CPT | DT40 Tdp1-/- hTDP1 cells, no CPT, ATP luminescence, 48 h | Potency, µM (top dose mostly 46.2 µM), for inactives: top-dose activity change, negative = growth inhibition, hits mostly inhibitors | 420,000 compounds, 15% hits | AID 686978, 2013; further: potency means the concentration at half of the fitted maximal effect; nearly all actives have a fitted effect of over 55% in size
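A cellular qHTS used chicken DT40 cells lacking endogenous Tdp1 but carrying stably transfected human TDP1. Compounds were applied without camptothecin, and cell growth kinetics were judged by ATP-dependent luminescence after ≥48 hr.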
IL1B secr inh – blocks inflammasome-driven IL-1 beta release. 360,000 compounds, 4.7% hits. activity change, % at 57.5 µM. THP-1 LPS/ATP IL-1B secretion, AlphaLISA, 16 h; hits give low values; in the data active means activity change below about -50%; inconclusive means mostly about -30% to -49%
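THP-1 cells pretreated 1 hr with compounds (up to 57.5 uM final), then stimulated with LPS (250 ng/mL final) plus ATP (1.25 mM final); secreted IL-1B measured by AlphaLISA after 16 hr, decreased signal indicating inhibition.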
DT40 TDP1 CPT – DT40-hTDP1 cell growth loss with CPT. chicken DT40 Tdp1-/-;hTDP1 cells + 20 nM CPT, ATP luminescence, 48 h. Potency, µM (titrated, usually from 46.2 µM), for inactives: at the top dose activity change, negative = growth inhibition, hits mostly inhibitors. 420,000 compounds, 12% hits; further: potency means the concentration at half of the fitted maximal effect; nearly all actives have a fitted effect of over 55% in size
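Cell growth measured by CellTiter-Glo luminescence after a minimum 48 h, 37 C compound exposure with 20 nM CPT in Tdp1-knockout DT40 cells stably expressing hTDP1, seeded 400/well; qHTS titration format.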
Numbers without * were called inactive; u = inconclusive; x = no result shown. Only some compounds are listed: those with a hit (about 19% of all), similar ones and a draw of the others. Unless noted, the call rests on the fitted dose curve; in most records, active means well fitted curve in the direction sought with a large enough effect; inconclusive means small, poorly fitted or top-dose-only effect, or another doubt; inactive means no such curve, though single readings can be large; an effect the other way counts as inactive or inconclusive. Unless noted, on the % scale 0 is the no-effect control and ±100 the full control effect.

SMILES	HT1080 IDH1KD tx	HT1080-NT tox	TDP1 cell noCPT	IL1B secr inh	DT40 TDP1 CPT
COc1cccc(C2CC(c3ccccc3Cl)Nc3ncnn32)c1 (centres undefined)	-3%	-2%	u	u	26µM*
CCc1[nH]nc2c1C(C(C)C)C(C#N)=C(N)O2 (centres undefined)	-9%	-2%	u	-84*	u
CCOc1ccc(-c2ccc(SCc3ccccn3)nn2)cc1	-18%	-11%	23µM*	-12	u
COc1ccc(C(=O)N(Cc2ccco2)Cc2ccccc2F)cc1Cl	x	x	16µM*	x	21µM*
CCN(CC)c1ccc(C2Nc3cccc4cccc(c34)N2)cc1	-6%	-13%	16µM*	-8	u
FC(F)(F)c1ccc(/C=N/N2CCN(Cc3ccccc3)CC2)cc1	-23%	-16%	-22%	-60*	5%
Cc1ccc(S(=O)(=O)O)cc1C	x	x	1%	x	-5%
COc1ccc(OC)c(C(c2nnnn2Cc2ccco2)N2CCN(C)CC2)c1 (centres undefined)	1%	-6%	0%	-11	-3%
CN(C)c1ncc2nc(-c3ccc(Cl)cc3)c(=O)n(Cc3cccs3)c2n1	x	x	-7%	x	1%
COc1ccccc1CNCC(=O)Nc1ccccc1-n1cccc1	-2%	2%	-12%	-3	-5%
Cn1c(=O)[nH]c2nnc(-c3ccc(Cl)c(Cl)c3)nc2c1=O	2%	2%	-29%	-17	-9%
C=C(C)COc1ccc2c(C)c(CCC(=O)NC3CC3)c(=O)oc2c1	-5%	1%	u	-11	18µM*
O=C1c2ccccc2CSc2c(O)cccc21	-21%	-11%	-37%	-64*	u
COc1ccc(/C=C/C2=CCN(Cc3ccc(OC)cc3)CC2)cc1	-3%	-21%	-28%	-22	-27%
CCOC(=O)c1ccc(N2C(=O)c3n[nH]c(-c4ccco4)c3C2c2ccc([N+](=O)[O-])cc2)cc1 (centres undefined)	u	-28%	12µM*	u	23µM*
O=C(N/N=C/c1cccs1)C1COc2ccccc2O1 (centres undefined)	u	u	16µM*	20	u
Cc1cccc(-c2nc(CS(=O)CC(=O)NC3CCCCC3)c(C)o2)c1 (centres undefined)	-2%	-10%	-20%	-3	-21%
CCC(CC)NC(=O)COc1ccc(OC)cc1C=O	3%	2%	-22%	31	11%
Cc1ccc(C(=O)N2CCN(Cc3cc(=O)n4nc(-c5ccccc5)sc4n3)CC2)cc1	x	x	-4%	x	2%
Cc1cccn2c(=O)c(C(=O)NCCc3ccccc3)c(O)nc12	x	x	u	x	16µM*
CCC1CCCCN1S(=O)(=O)c1ccc(C(=O)Nc2sc3c(c2C(=O)NC)CCC3)cc1 (centres undefined)	x	x	16µM*	x	21µM*
Cc1ccc(NS(=O)(=O)c2cc(Br)cc3c2N(C(=O)C2CC2)CC3)cc1C	x	x	2.1µM*	x	2.6µM*
Cc1noc(C)c1S(=O)(=O)N1CCC(C(=O)NC2CCCc3ccccc32)CC1 (centres undefined)	0%	-4%	-22%	-10	-10%
O=C(NCc1ccccc1Cl)C1CCCN(c2ncnc3onc(-c4ccc(F)cc4)c23)C1 (centres undefined)	x	x	16µM*	x	u
OC(c1ccc(Cl)c(F)c1)c1ncc(-c2ccc(Oc3ccccc3)cc2)[nH]1 (centres undefined)	u	u	u	u	23µM*
CCOc1ccc(NS(=O)(=O)c2csc(C(N)=O)c2)cc1	0%	-3%	u	-17	u
